Measurements as given in the supplement of paper PMC11732987, “Enantioselective OTUD7B fragment discovery through chemoproteomics screening and high-throughput optimisation” (Communications Chemistry, 2025).
Unmarked numbers belong to inactive results.

Assays:
Experiment in all cases: log2 ratio of Biotin-Ahx-Ub-VS probe labelling (fragment/DMSO); higher = less target engagement (more negative = stronger competition), active = hit call of the paper (q ≤ 0.05, log2 ratio ≤ -1)
Conditions in all cases: compound concentration: 200 uM; treatment time: 3 h
OTUD6B = target: T1, OTUD6B (UniProt Q8N6M0)
T1 sequence (whole entry): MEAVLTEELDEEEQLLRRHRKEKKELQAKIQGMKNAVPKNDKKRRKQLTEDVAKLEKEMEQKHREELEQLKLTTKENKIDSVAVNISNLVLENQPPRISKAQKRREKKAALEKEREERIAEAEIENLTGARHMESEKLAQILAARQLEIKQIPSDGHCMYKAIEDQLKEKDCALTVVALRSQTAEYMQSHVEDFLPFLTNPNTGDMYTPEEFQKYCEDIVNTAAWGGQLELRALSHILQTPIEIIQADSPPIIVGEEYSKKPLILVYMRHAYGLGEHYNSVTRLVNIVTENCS
Procedure, shortened: (§1)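 Values give the average log2 ratio of fragment to vehicle, assessed by unpaired t-test on global-median-normalised Spectronaut label-free quantities. Proteins needed ≥2 unique peptides. HEK293T lysate (495 µg per sample) was treated in triplicate with fragment at 200 µM or vehicle for 3 h and then with Biotin-Ahx-Ub-VS at 0.5 µM final for 1 h. Labelled DUBs were NeutrAvidin-enriched, digested and run by diaPASEF LC-MS/MS.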

OTUD7B = target: T2, OTUD7B (UniProt Q6GQQ9)
T2 sequence (whole entry): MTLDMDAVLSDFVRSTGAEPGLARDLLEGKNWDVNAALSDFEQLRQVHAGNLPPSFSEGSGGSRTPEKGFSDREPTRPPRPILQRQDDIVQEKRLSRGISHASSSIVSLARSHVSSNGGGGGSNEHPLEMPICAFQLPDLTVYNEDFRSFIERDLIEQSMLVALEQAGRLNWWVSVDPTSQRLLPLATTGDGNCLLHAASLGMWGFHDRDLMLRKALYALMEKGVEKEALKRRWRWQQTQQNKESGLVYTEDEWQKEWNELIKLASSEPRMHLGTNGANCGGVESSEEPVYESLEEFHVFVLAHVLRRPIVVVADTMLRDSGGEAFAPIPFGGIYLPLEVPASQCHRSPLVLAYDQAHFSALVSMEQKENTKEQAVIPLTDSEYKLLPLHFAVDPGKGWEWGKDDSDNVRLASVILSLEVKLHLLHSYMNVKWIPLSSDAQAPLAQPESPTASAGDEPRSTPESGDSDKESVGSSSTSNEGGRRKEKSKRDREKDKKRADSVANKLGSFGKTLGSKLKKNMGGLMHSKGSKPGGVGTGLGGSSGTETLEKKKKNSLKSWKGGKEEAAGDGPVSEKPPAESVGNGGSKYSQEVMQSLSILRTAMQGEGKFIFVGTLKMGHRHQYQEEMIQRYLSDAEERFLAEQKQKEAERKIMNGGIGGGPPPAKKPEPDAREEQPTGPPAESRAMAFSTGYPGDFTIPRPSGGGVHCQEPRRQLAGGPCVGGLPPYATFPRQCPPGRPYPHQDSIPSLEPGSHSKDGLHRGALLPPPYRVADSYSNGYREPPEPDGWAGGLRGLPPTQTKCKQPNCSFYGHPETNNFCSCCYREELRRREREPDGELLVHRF
Procedure, shortened: as §1

PRPF8 = PRPF8 (UniProt Q6P2Q9)
Procedure, shortened: as §1

PSMD7 = target: T3, PSMD7 (UniProt P51665)
T3 sequence (whole entry): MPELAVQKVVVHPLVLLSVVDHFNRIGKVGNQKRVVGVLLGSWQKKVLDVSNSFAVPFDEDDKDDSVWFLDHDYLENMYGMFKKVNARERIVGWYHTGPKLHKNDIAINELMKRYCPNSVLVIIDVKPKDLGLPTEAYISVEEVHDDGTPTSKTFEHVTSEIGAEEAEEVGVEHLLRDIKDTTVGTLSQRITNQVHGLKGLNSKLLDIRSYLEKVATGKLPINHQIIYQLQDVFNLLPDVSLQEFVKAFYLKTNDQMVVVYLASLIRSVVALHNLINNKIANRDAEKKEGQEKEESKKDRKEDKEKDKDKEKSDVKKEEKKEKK
Procedure, shortened: as §1

UCHL1 = UCHL1 (UniProt P09936)
UCHL1, sequence (P09936 whole entry, looked up): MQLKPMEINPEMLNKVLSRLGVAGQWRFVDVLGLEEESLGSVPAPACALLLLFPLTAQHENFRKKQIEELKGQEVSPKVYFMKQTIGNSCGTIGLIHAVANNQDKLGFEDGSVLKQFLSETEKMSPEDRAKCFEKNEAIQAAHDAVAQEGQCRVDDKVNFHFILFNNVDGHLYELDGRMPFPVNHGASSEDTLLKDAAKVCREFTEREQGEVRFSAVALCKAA
Procedure, shortened: as §1

UCHL3 = target: T4, UCHL3 (UniProt P15374)
T4 sequence (whole entry): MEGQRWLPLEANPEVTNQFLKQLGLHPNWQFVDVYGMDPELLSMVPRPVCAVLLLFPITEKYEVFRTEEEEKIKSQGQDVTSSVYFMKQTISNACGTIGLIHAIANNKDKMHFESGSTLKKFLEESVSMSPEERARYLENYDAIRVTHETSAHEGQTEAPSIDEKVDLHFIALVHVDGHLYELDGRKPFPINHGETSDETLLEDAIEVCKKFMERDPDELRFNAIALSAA
Procedure, shortened: as §1

UCHL5 = target: T5, UCHL5 (UniProt Q9Y5K5)
T5 sequence (whole entry): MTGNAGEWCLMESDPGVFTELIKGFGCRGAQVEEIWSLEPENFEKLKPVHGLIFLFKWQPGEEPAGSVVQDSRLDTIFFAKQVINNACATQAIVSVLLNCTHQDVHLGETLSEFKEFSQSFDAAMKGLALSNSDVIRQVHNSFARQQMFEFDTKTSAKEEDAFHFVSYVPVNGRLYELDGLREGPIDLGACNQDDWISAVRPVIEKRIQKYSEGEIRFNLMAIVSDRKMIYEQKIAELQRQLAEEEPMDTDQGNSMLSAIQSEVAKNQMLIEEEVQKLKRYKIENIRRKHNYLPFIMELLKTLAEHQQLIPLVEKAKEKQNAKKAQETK
Procedure, shortened: as §1

USP10 = USP10 (UniProt Q14694)
USP10, sequence (Q14694 whole entry): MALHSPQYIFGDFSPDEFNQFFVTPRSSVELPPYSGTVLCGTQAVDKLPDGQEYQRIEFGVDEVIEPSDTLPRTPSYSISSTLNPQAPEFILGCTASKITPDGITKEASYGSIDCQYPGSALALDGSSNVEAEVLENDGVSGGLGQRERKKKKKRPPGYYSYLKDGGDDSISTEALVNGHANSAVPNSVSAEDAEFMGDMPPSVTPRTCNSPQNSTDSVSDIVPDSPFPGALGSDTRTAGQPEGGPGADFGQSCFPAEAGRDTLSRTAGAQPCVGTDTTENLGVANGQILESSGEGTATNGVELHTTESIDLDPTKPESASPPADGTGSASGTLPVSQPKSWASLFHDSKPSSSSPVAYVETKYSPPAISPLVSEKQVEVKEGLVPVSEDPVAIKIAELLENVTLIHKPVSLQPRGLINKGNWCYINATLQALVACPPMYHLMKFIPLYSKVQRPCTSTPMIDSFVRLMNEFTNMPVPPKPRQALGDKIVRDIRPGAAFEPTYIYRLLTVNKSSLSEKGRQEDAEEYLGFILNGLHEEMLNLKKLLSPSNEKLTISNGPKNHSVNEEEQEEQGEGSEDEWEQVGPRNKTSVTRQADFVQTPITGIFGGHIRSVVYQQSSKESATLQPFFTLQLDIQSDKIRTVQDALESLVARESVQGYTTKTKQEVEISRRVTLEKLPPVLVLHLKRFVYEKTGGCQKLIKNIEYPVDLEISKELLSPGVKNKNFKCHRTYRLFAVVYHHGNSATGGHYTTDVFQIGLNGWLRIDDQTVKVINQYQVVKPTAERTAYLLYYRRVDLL
Procedure, shortened: as §1

USP15 = target: T6, USP15 (UniProt Q9Y4E8)
T6 sequence (whole entry): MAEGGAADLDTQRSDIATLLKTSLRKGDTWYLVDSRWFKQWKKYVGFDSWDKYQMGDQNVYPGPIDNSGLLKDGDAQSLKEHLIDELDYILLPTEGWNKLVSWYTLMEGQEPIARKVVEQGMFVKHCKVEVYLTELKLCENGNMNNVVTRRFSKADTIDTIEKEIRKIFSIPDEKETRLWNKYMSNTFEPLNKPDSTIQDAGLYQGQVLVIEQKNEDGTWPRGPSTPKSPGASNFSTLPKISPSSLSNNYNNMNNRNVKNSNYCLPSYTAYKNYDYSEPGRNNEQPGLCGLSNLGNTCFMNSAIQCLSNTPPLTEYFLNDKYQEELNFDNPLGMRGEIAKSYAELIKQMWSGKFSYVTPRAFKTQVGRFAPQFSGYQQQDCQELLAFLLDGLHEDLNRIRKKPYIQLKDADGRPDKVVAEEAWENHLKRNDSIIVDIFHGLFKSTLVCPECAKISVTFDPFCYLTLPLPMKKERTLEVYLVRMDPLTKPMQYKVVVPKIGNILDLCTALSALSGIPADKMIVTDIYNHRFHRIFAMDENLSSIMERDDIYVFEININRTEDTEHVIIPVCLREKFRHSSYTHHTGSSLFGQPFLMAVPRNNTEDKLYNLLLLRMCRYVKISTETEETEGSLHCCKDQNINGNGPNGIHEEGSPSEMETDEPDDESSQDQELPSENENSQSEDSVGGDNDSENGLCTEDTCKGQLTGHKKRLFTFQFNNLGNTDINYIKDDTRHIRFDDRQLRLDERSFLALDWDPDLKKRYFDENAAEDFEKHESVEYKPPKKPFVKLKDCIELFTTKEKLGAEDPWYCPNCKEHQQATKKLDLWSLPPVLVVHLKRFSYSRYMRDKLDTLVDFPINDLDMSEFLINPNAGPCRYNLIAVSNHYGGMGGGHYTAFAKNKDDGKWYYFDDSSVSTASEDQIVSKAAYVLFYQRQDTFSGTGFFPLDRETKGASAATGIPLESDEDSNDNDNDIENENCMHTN
Procedure, shortened: as §1

USP16 = USP16 (UniProt Q9Y5T5)
USP16, sequence (Q9Y5T5 whole entry, looked up): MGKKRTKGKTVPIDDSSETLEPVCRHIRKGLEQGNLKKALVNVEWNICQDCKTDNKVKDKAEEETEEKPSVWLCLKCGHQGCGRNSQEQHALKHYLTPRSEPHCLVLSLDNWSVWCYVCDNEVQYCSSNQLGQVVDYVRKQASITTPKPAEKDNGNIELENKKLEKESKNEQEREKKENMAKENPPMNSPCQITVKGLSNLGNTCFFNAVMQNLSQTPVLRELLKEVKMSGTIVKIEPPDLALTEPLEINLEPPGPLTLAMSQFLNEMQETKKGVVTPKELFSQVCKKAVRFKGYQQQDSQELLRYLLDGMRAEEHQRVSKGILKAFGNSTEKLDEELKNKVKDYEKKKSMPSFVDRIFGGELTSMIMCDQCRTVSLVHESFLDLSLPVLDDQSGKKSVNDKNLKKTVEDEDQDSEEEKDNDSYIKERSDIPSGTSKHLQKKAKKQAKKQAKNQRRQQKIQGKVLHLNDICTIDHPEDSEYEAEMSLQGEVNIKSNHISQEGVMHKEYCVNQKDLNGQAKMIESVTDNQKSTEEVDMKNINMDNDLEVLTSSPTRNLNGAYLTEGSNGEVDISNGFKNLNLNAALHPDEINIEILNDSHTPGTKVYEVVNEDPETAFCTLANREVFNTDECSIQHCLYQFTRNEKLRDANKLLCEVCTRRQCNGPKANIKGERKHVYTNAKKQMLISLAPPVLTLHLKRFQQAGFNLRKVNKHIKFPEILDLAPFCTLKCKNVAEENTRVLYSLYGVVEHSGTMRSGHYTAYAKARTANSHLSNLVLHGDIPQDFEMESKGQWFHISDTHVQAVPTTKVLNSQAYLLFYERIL
Procedure, shortened: as §1

## Cc1n[nH]c2c1CN(C(=O)CCl)CC2
OTUD6B
  log2 ratio of Biotin-Ahx-Ub-VS probe labelling: -0.715
OTUD7B
  log2 ratio of Biotin-Ahx-Ub-VS probe labelling: -1.53 (active)
PRPF8
  log2 ratio of Biotin-Ahx-Ub-VS probe labelling: 0.0355
PSMD7
  log2 ratio of Biotin-Ahx-Ub-VS probe labelling: -0.368
UCHL1
  log2 ratio of Biotin-Ahx-Ub-VS probe labelling: -1.15
UCHL3
  log2 ratio of Biotin-Ahx-Ub-VS probe labelling: -0.699
UCHL5
  log2 ratio of Biotin-Ahx-Ub-VS probe labelling: -0.886
USP10
  log2 ratio of Biotin-Ahx-Ub-VS probe labelling: -0.519
USP15
  log2 ratio of Biotin-Ahx-Ub-VS probe labelling: -0.982
USP16
  log2 ratio of Biotin-Ahx-Ub-VS probe labelling: -0.207
